Reference: PubChem BioAssay (NCATS)
Where “and” joins values, the source holds several entries; their conditions need not be identical. Equal entries are not always repeated. Results filed as inconclusive are left out. A call without a number means that no potency is given here. Where a structure was tested more than once in an assay, its records may differ in their call. Calls of active or inactive are those of the source. The call rests on the fitted dose curve; in most records, active means well fitted inhibition curve with a large enough effect; inconclusive means small, poorly fitted or top-dose-only effect; inactive means no such curve, though single readings can be large or run the other way.

assay: Counterscreen qHTS for small molecule stabilizers of the endoplasmic reticulum resident proteome: GLuc-NoTag assay (AID 1508627); settings: Gaussia luciferase NoTag secretion counterscreen, luminescence, thapsigargin 100 nM for final 4 h; series mostly up to 76.4 µM;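 further: SH-SY5Y cells given compound then 100 nM thapsigargin to empty ER calcium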
Excerpt: Assay Provider: Brandon K. Harvey Ph.D.
National Institute on Drug Abuse, National Institutes of Health, Baltimore, MD
Endoplasmic reticulum (ER) dysregulation is associated with human pathologies including neurodegenerative, cardiovascular, muscular, and diabetic conditions. Maintenance of ER calcium is critical for functions of the ER and its depletion can lead to loss of ER resident proteins, in a process termed exodosis. Therapeutic compounds capable of attenuating the redistribution of ER proteins under pathological conditions may slow or stop disease progression. To identify such compounds, we performed a quantitative high-throughput screen (qHTS) using the SERCaMP assay, which monitors secretion of ER resident proteins triggered by calcium depletion.
SERCaMP was initially developed as a reporter of ER calcium homeostasis using a Gaussia luciferase with a modified signal peptide and carboxy-terminus (GLuc-SERCaMP), modifications that confer secretion of the reporter in response to ER calcium depletion (Henderson et al., 2014). The assay was used to screen 9,501 compounds, including a collection of drugs approved by the FDA (US), EMA (EU), NHI (Japan), and HC (Canada) regulatory agencies (Huang et al., 2011). Since the SERCaMP reporter reflects the exodosis phenomenon (Trychta et al., 2018a), compounds identified in the screen have the potential to prevent exodosis by different mechanisms such as stabilizing ER calcium or augmenting ERS retrieval.
1. Henderson, M.J., Wires, E.S., Trychta, K.A., Richie, C.T., and Harvey, B.K. (2014). SERCaMP: a carboxy-terminal protein modification that enables monitoring of ER calcium homeostasis. Mol Biol Cell 25, 2828-2839.
2. Huang, R., Southall, N., Wang, Y., Yasgar, A., Shinn, P., Jadhav, A., Nguyen, D.T., and Austin, C.P. (2011). The NCGC pharmaceutical collection: a comprehensive resource of clinically approved drugs enabling repurposing and chemical genomics. Sci Transl Med 3, 80ps16.
3. Trychta, K.A., Back, S., Henderson, M.J., and Harvey, B.K. (2018a). KDEL Receptors Are Differentially Regulated to Maintain the ER Proteome under Calcium Deficiency. Cell Rep 25, 1829-1840 e1826.
SEQUENCE No. (1, 2, 3, etc.); […] (e.g., Cells, Incubation, Reagent, etc.); VALUE and DESCRIPTION.
1; Reagent; 5 uL; 1000 SH-SY5Y cells per wells
3; Compound; 23 nL; Control inhibitor / compound library
5; Reagent; 100 nM; Thapsigargin
7; Reagent; 1 uL; 0.5x coelenterazine
8; Detection; Luminescence; ViewLux imaging system
NOTES (numbers refer to sequence above)
1; SH-SY5Y human neuroblastoma cells stably expressing the constitutively secreted GLuc (SH-SY5Y-GLuc-NoTag) cells were seeded in 1,536 well white tissue culture treated plates (Corning, Cat# 7464) in DMEM-high glucose-sodium pyruvate (ThermoFisher Scientific, Cat #10569) supplemented with 10% bovine growth serum (Hyclone), 10 U/ml penicillin (Gibco), 10 ug/ml streptomycin (Gibco), and 20 mM HEPES.
2; Assay plates were incubated for 5 hour at 37C in a humidified incubator containing 5% CO2.
4; Cells were then incubated for 19 hours at 37C, 5% CO2.
5; Thapsigargin was added at 100 nM to deplete ER calcium stores.
6; Cells were incubated for 4 hour (37 °C, 5% CO2)
7; Gaussia luciferase in the medium was measured by adding 1 ul of 0.5x coelenterazine (final concentration 0.07x) prepared in Gaussia Luciferase Glow Assay Buffer (Pierce), without addition of the Cell Lysis Buffer Reagent.
8; Luminescence was measured using a ViewLux CCD imaging system (Perkin Elmer) equipped with clear filters. […] The same controls were also used for the calculation of the Z' factor, a measure of assay quality control, as previously described (Zhang et al., 1999). For the initial validation of activity in the SERCaMP assays, hits from the primary screen were assayed again at 11-concentrations (1.3 nM - 76.6 uM). SH-SY5Y-GLuc-SERCaMP cells were assayed for ER Ca2+ depletion as outlined above.
1. Zhang, J.H., Chung, T.D., and Oldenburg, K.R. (1999). […]

SMILES	Potency
CCN(CC)CCOC(=O)c1ccc(N)cc1	inactive
CN(C)CCC(c1ccccc1)c1ccccn1 (configuration not stated)	inactive
CC1=C(/C=C/C(C)=C/C=C/C(C)=C/C(=O)Nc2ccc(O)cc2)C(C)(C)CCC1	inactive

assay: Confirmatory qHTS for small molecule stabilizers of the endoplasmic reticulum resident proteome: Secreted ER Calcium Modulated Protein (SERCaMP) assay (AID 1508628); settings: SERCaMP secreted luciferase ER calcium/proteostasis reporter; series mostly up to 76.3 µM; further: nearly all actives have a fitted effect of over 40% in size; further: potency means the concentration at half of the fitted maximal effect
How it was run: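 SH-SY5Y cells stably expressing GLuc-SERCaMP, treated 16 h with compound (primary 1.53, 7.67, 38.3 uM; confirmation 11 concentrations, up to 76.6 uM), then 100 nM thapsigargin for 4 h. Secreted Gaussia luciferase in medium read by coelenterazine luminescence.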

SMILES	Potency
CCN(CC)CCOC(=O)c1ccc(N)cc1	inactive
CN(C)CCC(c1ccccc1)c1ccccn1 (configuration not stated)	inactive
CC1=C(/C=C/C(C)=C/C=C/C(C)=C/C(=O)Nc2ccc(O)cc2)C(C)(C)CCC1	inactive and 31.6 µM (active)

assay: Primary qHTS for small molecule stabilizers of the endoplasmic reticulum resident proteome: Secreted ER Calcium Modulated Protein (SERCaMP) assay (AID 1508630); settings: SH-SY5Y GLuc-SERCaMP (Gaussia luciferase released on ER calcium loss) secretion, thapsigargin, luminescence; series mostly up to 38.4 µM
How it was run: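 GLuc-SERCaMP-expressing SH-SY5Y cells, pretreated 16 h with compound, are challenged with thapsigargin to empty ER calcium stores; after 4 h, coelenterazine is added directly to the medium and luminescence is imaged.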

SMILES	Potency
NCCS	inactive
CCN(CC)CCNC(=O)c1ccc(N)cc1	inactive
CCN1CCC[C@H]1CNC(=O)c1cc(S(N)(=O)=O)ccc1OC	inactive
O=c1cc(-c2ccccc2)oc2cc(O)c(O)c(O)c12	inactive
O=C1NC(=O)C(c2ccccc2)(c2ccccc2)N1	inactive
CC(=O)c1ccc(S(=O)(=O)NC(=O)NC2CCCCC2)cc1	inactive
Clc1ccc(C(c2ccc(Cl)cc2)n2cc[n+](CC(OCc3ccc(Cl)cc3Cl)c3ccc(Cl)cc3Cl)c2)cc1 (configuration not stated)	inactive
COc1ccccc1N1CCN(CCCNc2cc(=O)n(C)c(=O)n2C)CC1	inactive
CCN(CC)CCOC(=O)c1ccc(N)cc1	inactive
CN(C)CCC(c1ccccc1)c1ccccn1 (configuration not stated)	inactive
NC(N)=Nc1nc(CSCC/C(N)=N/S(N)(=O)=O)cs1	inactive
Clc1ccc(Cn2c(CN3CCCC3)nc3ccccc32)cc1	inactive
O=C(O)c1c(Cl)c(Cl)c(Cl)c(Cl)c1-c1c2cc(I)c(=O)c(I)c-2oc2c(I)c(O)c(I)cc12	inactive
C[N+](C)(C)CCCCCC[N+](C)(C)C	inactive
CCCNC(=O)NS(=O)(=O)c1ccc(Cl)cc1	inactive
COc1cccc(-c2cc(=O)c3ccccc3o2)c1N	inactive
O=C(NCCN1CCOCC1)c1ccc(Cl)cc1	inactive
CC1(C)CCC2=C(O1)c1ccccc1C(=O)C2=O	inactive
O=c1cc(-c2ccc(O)cc2)oc2cc(O)cc(O)c12	inactive
C=C1C(=O)[C@@]23C(CC[C@@H]1[C@H]2O)[C@@]12CO[C@]3(O)[C@@H](O)[C@@H]1C(C)(C)CC[C@@H]2O (some centres not stated)	inactive
CC1=C(/C=C/C(C)=C/C=C/C(C)=C/C(=O)Nc2ccc(O)cc2)C(C)(C)CCC1	inactive
CCc1ccc(C=C2SC(=S)NC2=O)cc1	inactive
CC(=O)O[C@]1(C(C)=O)CC[C@H]2[C@@H]3C=C(Cl)C4=CC(=O)[C@@H]5C[C@@H]5[C@]4(C)[C@H]3CC[C@@]21C	inactive
CCN(CC)C(=O)c1ccc(O)c(OC)c1	inactive
CC(=O)N[C@@H](CS)C(=O)O	inactive
O=C1NCC2(CCN(CCc3ccccc3)CC2)O1	inactive
